Source: PubChem BioAssay (NCATS)
Inconclusive results are not listed. Values without a mark were called inactive. Calls follow the shape of the dose curve; as a rule, active = well fitted inhibition curve with a large enough effect; inconclusive = small, poorly fitted or top-dose-only effect; inactive = no such curve, though single readings can be large or run the other way.

Experiment: Primary qHTS for small molecule stabilizers of the endoplasmic reticulum resident proteome: Secreted ER Calcium Modulated Protein (SERCaMP) assay (AID 1508630)
Details: SH-SY5Y GLuc-SERCaMP (Gaussia luciferase released on ER calcium loss) secretion, thapsigargin, luminescence; series mostly up to 38.4 µM; activity change, negative = inhibition: at the top concentration
Method in brief: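 The SH-SY5Y reporter protocol was run at 3 concentrations up to 38.3 uM (primary) or 11 concentrations (follow-up): 16 h compound, 100 nM thapsigargin for 4 h, then extracellular luciferase luminescence.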
% is scaled to controls: 0 for no effect and ±100 for the full control effect.

Row | Structure (SMILES) | activity change, negative = inhibition
1 | CN[C@H]1[C@@H](O[C@@H]2[C@H](O[C@@H]3[C@@H](O)[C@@H](O)[C@@H](N=C(N)N)[C@@H](O)[C@@H]3N=C(N)N)O[C@H](C)[C@@]2(O)C=O)O[C@@H](CO)[C@@H](O)[C@H]1O | 99.7% [at 13 µM]
2 | O=C(O)C1=CO[C@@H](O[C@@H]2O[C@H](CO)[C@H](O)[C@H](O)[C@H]2O)[C@@H]2C(CO)=CC[C@H]12 | 43.1%
3 | CC=C(C(=CC)c1ccc(O)cc1)c1ccc(O)cc1 | 218%
4 | CC1(C)[C@H]2CC[C@]3(C)[C@@H](C(=O)C=C4[C@@H]5C[C@@](C)(C(=O)O)CC[C@]5(C)CC[C@]43C)[C@@]2(C)CC[C@@H]1O | 23.2%
5 | Cc1[nH]c(C=C2C(=O)Nc3ccc(S(=O)(=O)N(C)c4cccc(Cl)c4)cc32)c(C)c1C(=O)N1CCN(C)CC1 | 3.08%
6 | COC(=O)N1CCN(Cc2cccc(NC(=O)Nc3ccc(C)nc3)c2F)CC1 | 17.7%
7 | Oc1ccc(C=Cc2cc(O)cc(O)c2)cc1 | 17.5%
8 | CCC(c1ccc(O)cc1)C(CC)c1ccc(O)cc1 (stereo not given) | 125%
9 | CCC=CC[C@H]1C(=O)CC[C@@H]1CC(=O)OC | 0%
10 | CCOC(=O)N1CCN([N+]([O-])=NOc2cc(ON=[N+]([O-])N3CCN(C(=O)OCC)CC3)c([N+](=O)[O-])cc2[N+](=O)[O-])CC1 | 0.922%
11 | O=C(O)c1ccc(O)c2ncc(N3CCOCC3)cc12 | 2.18%
12 | O=C(Nc1ccccc1)Nc1ccc(-c2ccc(C(=O)[C@H]3CCC[C@H]3C(=O)O)cc2)cc1 | 109%
13 | CNc1nc(-c2ccc3c(N)n[nH]c3c2)cc(N2C[C@@H](C(=O)NC3CCCCC3)CC[C@@H]2C)n1 | 0%
14 | CC(C)c1onc(-c2c(Cl)cccc2Cl)c1COc1ccc(C=Cc2cccc(C(=O)O)c2)c(Cl)c1 | -16.5%
15 | O=C(c1ccc(C=Cc2n[nH]c3ccccc23)cc1)N1CCNCC1 | 50.2%
